{"source": "PubChem BioAssay (NCATS)", "note": "Inconclusive results are not listed. Values without a mark were called inactive. The source made the active and inactive calls. Calls follow the shape of the dose curve; as a rule, active = well fitted cell-killing curve with a large enough effect; inconclusive = small, poorly fitted or top-dose-only effect, or effect the other way; inactive = no such curve, though single readings can be large or run the other way. Potency is read from the fitted curve at half-maximal effect."}
{"assay": "Quantitative High-Throughput drug screen in 47 multiple myeloma cell lines against the NCATS MIPE library collection: KMS11_JCRBsus cell viability assay (AID 1919873); also: nearly all actives have a fitted effect of over 50% in size", "settings": "KMS11 myeloma viability, CellTiter-Glo ATP luminescence, 48 h; series mostly up to 45.8 µM; viability (% of control): at the top concentration", "text": "PI: Beverly A. Mock Ph.D.\nLaboratory of Cancer Biology and Genetics,\nCenter for Cancer Research, National Cancer Institute,\nNational Institute of Health, Bethesda, Maryland\nDrug resistance and disease progression are common in multiple myeloma (MM) patients, underscoring the need for new therapeutic combinations. […] We hypothesized that effective combinations would reduce MYC expression and enhance p16 activity. […] These preclinical data identify potentially useful drug combinations for evaluation in drug-resistant MM and reveal potential mechanisms of combined drug sensitivity.\nDescribed herein is the primary MIPE qHTS used to cherrypick compounds. Validated compounds were then further tested for potential synergistic activiy.\n[1] Peat TJ, Gaikwad SM, Dubois W, Gyabaah-Kessie N, Zhang S, Gorjifard S, Phyo Z, Andres M, Hughitt VK, Simpson RM, Miller MA, Girvin AT, Taylor A, Williams D, D'Antonio N, Zhang Y, Rajagopalan A, Flietner E, Wilson K, Zhang X, Shinn P, Klumpp-Thomas C, McKnight C, Itkin Z, Chen L, Kazandijian D, Zhang J, Michalowski AM, Simmons JK, Keats J, Thomas CJ, Mock BA. Drug combinations identified by high-throughput screening promote cell cycle transition and upregulate Smad pathways in myeloma. Cancer Lett. 2023 Aug 1;568:216284. doi: 10.1016/j.canlet.2023.216284. Epub 2023 Jun 24. PMID: 37356470; PMCID: PMC10408729.\nSEQUENCE No. (e.g., 1, 2, 3, etc.); […] (e.g., Cells, Incubation, Reagent, etc.); VALUE and DESCRIPTION.\n1; Cells; 5 uL; white, solid bottom 1536-well Greiner assay plate.\n2; Compounds; 23 nL; Kalypsis pin tool (Wako USA) equipped with a 1536-well pin head to transfer to the assay plates.\n3; Incubation; 48 hours; 37C incubation.\n4; Reagent;5uL; CellTiter Glo (Promega).\n5; Detector; 425V; Luminescence; Viewlux PerkinElmer.\nNOTES (numbers refer to Sequence numbers above)\n1. The cell-based screening methods employed in this study were like those previously published. Briefly, the corresponding myeloma cell lines were screened in 1,536-well plates with 500 cells, 5-uL per well for inhibition of cell viability (assessed by measuring ATP levels with CellTiterGlo).\n2. NCATS MIPE 4.0 library of approved and investigational drugs were added using the Kalypsis pin tool. Wells treated with DMSO only for 100% viability and media only for 0% viability were used as controls.\n3. The assay plates were covered and incubated for 48 hours in a 37C, 5% CO2 incubator with controlled humidity.\n4. After 48 hours, CellTilter-GloTM luminescent substrate mix (Promega) reagent was added to the assay plate and plates we incubated for 5 min at room temperature.\n5. Signal was measured as median relative luminescence units on a ViewLux (PerkinElmer) multiplate reader.\n[1] Heske CM, Davis MI, Baumgart JT, Wilson K, Gormally MV, Chen L, Zhang X, Ceribelli M, Duveau DY, Guha R, Ferrer M, Arnaldez FI, Ji J, Tran HL, Zhang Y, Mendoza A, Helman LJ, Thomas CJ. Matrix Screen Identifies Synergistic Combination of PARP Inhibitors and Nicotinamide Phosphoribosyltransferase (NAMPT) Inhibitors in Ewing Sarcoma. Clin Cancer Res. 2017 Dec 1;23(23):7301-7311. doi: 10.1158/1078-0432.CCR-17-1121. Epub 2017 Sep 12. PMID: 28899971; PMCID: PMC6636827."}
{"smiles": "C=C1c2cccc(O)c2C(O)=C2C(=O)[C@@]3(O)C(O)=C(C(N)=O)C(=O)[C@@H](N(C)C)[C@@H]3[C@@H](O)[C@H]12", "viability (% of control)": "101%"}
{"smiles": "CCC[C@H](N[C@@H](C)C(=O)N1[C@@H]2CCCC[C@H]2C[C@H]1C(=O)O)C(=O)OCC", "viability (% of control)": "91.6%"}
{"smiles": "CC(=O)OCC(=O)[C@@]1(O)CC[C@H]2[C@@H]3CCC4=CC(=O)C=C[C@]4(C)[C@@H]3[C@@H](O)C[C@@]21C", "Potency": "0.235 µM (active)"}
{"smiles": "O=c1[nH]nc(OCCCc2ccc(Cl)cc2)c(NCc2cccnc2)c1Br", "Potency": "5.26 µM (active)"}
{"smiles": "CC[C@@H]([C@H](C)O)n1ncn(-c2ccc(N3CCN(c4ccc(OCC5CO[C@@](Cn6cncn6)(c6ccc(F)cc6F)C5)cc4)CC3)cc2)c1=O", "note": "(stereo not given in full)", "Potency": "11.8 µM (active)"}
{"smiles": "OC(c1cc(C(F)(F)F)nc2c(C(F)(F)F)cccc12)C1CCCCN1", "note": "(stereo not given)", "Potency": "11.8 µM (active)"}
{"smiles": "CC(C)n1c(C=C[C@H](O)C[C@H](O)CC(=O)O)c(-c2ccc(F)cc2)c2ccccc21", "Potency": "8.33 µM (active)"}
{"smiles": "C[C@H]1O[C@@H](n2cc(F)c(=O)[nH]c2=O)[C@H](O)[C@H]1O", "Potency": "7.43 µM (active)"}
{"smiles": "N=C1SC(=Cc2ccc(-c3ccc4c(c3)C(=O)NC4=O)o2)C(=O)N1c1ccc(Br)cc1", "viability (% of control)": "95.6%"}
{"smiles": "O=C1C(c2c(O)[nH]c3ccccc23)=Nc2ccccc21", "viability (% of control)": "98.8%"}
{"smiles": "CCC(=C(CC)c1ccc(O)cc1)c1ccc(O)cc1", "Potency": "14.8 µM (active)"}
{"smiles": "CN1CC(=O)NC1=NC(=O)Nc1cccc(Cl)c1", "Potency": "11.8 µM (active)"}
{"smiles": "NC(N)=Nc1nc(CSCCC(N)=NS(N)(=O)=O)cs1", "viability (% of control)": "88.4%"}
{"smiles": "c1cc(OCCN2CCCCC2)cc(-c2n[nH]c3ccc(-c4ncn[nH]4)cc23)c1", "Potency": "16.6 µM (active)"}
{"smiles": "CCCCC[C@H](O)C=C[C@H]1[C@H](O)CC(=O)[C@H]1CCCCCCC(=O)O", "viability (% of control)": "91.8%"}
{"smiles": "O=C1CCCC(=O)C1C(=O)c1ccc(C(F)(F)F)cc1[N+](=O)[O-]", "viability (% of control)": "110%"}
{"smiles": "COc1ccc(-c2cc(=O)c3c(O)cc(O[C@@H]4O[C@H](CO[C@@H]5O[C@@H](C)[C@H](O)[C@@H](O)[C@@H]5O)[C@@H](O)[C@H](O)[C@@H]4O)cc3o2)cc1O", "viability (% of control)": "105%"}
{"smiles": "CC(C)(C)c1[nH]cnc1C=c1[nH]c(=O)c(=Cc2ccccc2)[nH]c1=O", "viability (% of control)": "1.46% [at 92.2 µM]"}
{"smiles": "Fc1ccc(CNc2ncnc3ccc(F)cc23)cc1", "Potency": "10.5 µM (active)"}
{"smiles": "NC(=O)c1ccc(N(C(N)=O)c2c(F)cccc2F)nc1-c1ccc(F)cc1F", "viability (% of control)": "70.8%"}
{"smiles": "N#CC1(c2cccc(C(=O)Nc3cc(Oc4ccc5nc(NC(=O)C6CC6)sc5n4)ccc3F)c2Cl)CC1", "Potency": "0.132 µM (active)"}
{"smiles": "CN1CCN2c3ncccc3Cc3ccccc3C2C1", "note": "(stereo not given)", "viability (% of control)": "102%"}
{"smiles": "CON(C)C(=O)N1N=C(c2cc(F)ccc2F)S[C@]1(CCCN)c1ccccc1", "viability (% of control)": "2.1%"}
{"smiles": "O=C(Nc1cccc(Cl)c1)Nc1ncc(CCNc2ncnc3ccsc23)s1", "Potency": "11.8 µM (active)"}
{"smiles": "CCNC(=O)Nc1ccc(Oc2ncnc(N)c2C=NOC)cc1Cl", "Potency": "9.35 µM (active)"}
{"smiles": "O=C(Nc1cccc(C(F)(F)F)c1)Nc1cc(S(=O)(=O)NC2CC2)ccc1-c1ccsc1", "Potency": "16.6 µM (active)"}
{"smiles": "Cc1ccc(C(=O)N(CCCN)[C@@H](c2nc3cc(Cl)ccc3c(=O)n2Cc2ccccc2)C(C)C)cc1", "viability (% of control)": "1.47%"}
{"smiles": "O=C1NC(=O)C(c2cnc3ccccn23)=C1c1cn2c3c(cccc13)CN(C(=O)N1CCOCC1)CC2", "Potency": "0.0935 µM (active)"}
{"smiles": "CN[C@@H]1[C@@H](O)[C@@H](O[C@@H]2[C@@H](O)[C@H](O[C@H]3O[C@H](CN)[C@@H](O)[C@H](O)[C@@H]3O)[C@@H](N)C[C@@H]2NC(=O)[C@@H](O)CN)OC[C@]1(C)O", "Potency": "7.43 µM (active)"}
{"smiles": "O=C(O)C1=NC(C(=O)O)CC(C=CN2c3cc(O)c(OC4OC(CO)C(O)C(O)C4O)cc3CC2C(=O)O)=C1", "note": "(stereo not given)", "viability (% of control)": "108%"}
{"smiles": "COc1cc2nccc(Oc3ccc(NC(=O)Nc4cc(C)on4)c(Cl)c3)c2cc1OC", "Potency": "20.9 µM (active)"}
{"smiles": "CN1CCN(c2ncc(-c3cc(Cl)cc(Cl)c3Cl)c(N)n2)CC1", "viability (% of control)": "98.5%"}
{"smiles": "O=C(NC[C@H](O)CO)c1ccncc1Nc1ccc(I)cc1F", "Potency": "2.64 µM (active)"}
{"smiles": "CNC(=O)c1cc(Oc2ccc(NC(=O)Nc3ccc(Cl)c(C(F)(F)F)c3)c(F)c2)ccn1", "Potency": "14.8 µM (active)"}
{"smiles": "N[C@@H](CC(=O)N1CCn2c(nnc2C(F)(F)F)C1)Cc1cc(F)c(F)cc1F", "viability (% of control)": "99%"}
{"smiles": "CC(C)C[C@@H](N)[C@H](O)C(=O)N[C@H](C(=O)N[C@H](C(=O)N[C@@H](CC(=O)O)C(=O)O)C(C)C)C(C)C", "viability (% of control)": "96.7%"}
{"smiles": "CCC(=O)NCC[C@@H]1CCc2ccc3c(c21)CCO3", "viability (% of control)": "103%"}
{"smiles": "COc1ccc(CCC(=O)Nc2nc3ccc(Cl)cc3s2)cc1OC", "Potency": "11.8 µM (active)"}
{"smiles": "OC[C@H]1O[C@@H](OCCc2ccc(O)cc2)[C@H](O)[C@@H](O)[C@H]1O", "viability (% of control)": "106%"}
{"smiles": "CC1(C)OC2CC3C4CC(F)C5=CC(=O)C=CC5(C)C4C(O)CC3(C)[C@]2(C(=O)CO)O1", "note": "(stereo not given in full)", "Potency": "0.0264 µM (active)"}
